{"source": "PubChem BioAssay AID1851", "about": "(National Center for Advancing Translational Sciences (NCATS), 2009)", "note": "Among all 16,000 compounds or so, about 5,700 (36%) were called active. Inconclusive results (about 24%) are left out. This is one part of the list. A number with no mark means an inactive call. Calls follow the shape of the dose curve; as a rule, active = well fitted curve in the direction sought with a large enough effect; inconclusive = small, poorly fitted or top-dose-only effect, or effect the other way; inactive = no such curve, though single readings can be large or run the other way. % is scaled to controls: 0 for no effect and ±100 for the full control effect."}
{"molecular_target": "Cytochrome P450 1A2 (Homo sapiens) (UniProt P05177)", "sequence (P05177 whole entry, looked up)": "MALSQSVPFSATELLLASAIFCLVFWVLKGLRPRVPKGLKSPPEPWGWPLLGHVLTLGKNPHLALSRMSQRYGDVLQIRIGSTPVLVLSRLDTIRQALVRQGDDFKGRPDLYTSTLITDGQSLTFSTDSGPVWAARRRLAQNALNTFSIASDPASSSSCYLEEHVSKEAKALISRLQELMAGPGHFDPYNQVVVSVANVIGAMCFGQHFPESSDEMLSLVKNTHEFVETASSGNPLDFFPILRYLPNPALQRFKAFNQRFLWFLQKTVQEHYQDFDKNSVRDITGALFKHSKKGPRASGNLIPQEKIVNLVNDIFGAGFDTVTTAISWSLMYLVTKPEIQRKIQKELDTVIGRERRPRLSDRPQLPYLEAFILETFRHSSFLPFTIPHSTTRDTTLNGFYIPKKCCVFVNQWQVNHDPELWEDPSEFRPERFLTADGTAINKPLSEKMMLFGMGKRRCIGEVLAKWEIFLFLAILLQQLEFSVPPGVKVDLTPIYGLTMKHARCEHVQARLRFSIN", "test": "Cytochrome panel assay with activity outcomes", "conditions": "recombinant CYP, pro-luciferin dealkylation, luminescence, p450-cyp1a2; series mostly up to 57.1 µM"}
{"molecule": "CN1CCC(=C2c3ccccc3CCc3sccc32)CC1", "AC50": "inactive"}
{"molecule": "C=CCNc1oc(/C=C/c2ccccc2)nc1C#N", "AC50": "3550 nM (active)"}
{"molecule": "Cc1nc(/N=C(\\N)Nc2ccccc2)nc2ccccc12", "AC50": "5010 nM (active)"}
{"molecule": "Nc1nc(Cl)cc(NCCO)n1", "activity, negative = inhibition": "-22.6% [at 11.4 µM]"}
{"molecule": "Cc1nc(C(=O)Nc2cccc(Cl)c2Cl)nn1-c1cc(OC(C)C)c(Cl)cc1Cl", "AC50": "inactive"}
{"molecule": "COc1ncc2nc(-c3cccs3)c(=O)n(CCc3ccccc3)c2n1", "AC50": "1260 nM (active)"}
{"molecule": "Cc1cc(C)cc(-n2c(O)c(C=NC3CCS(=O)(=O)C3)c3ccccc3c2=O)c1", "note": "(stereo not drawn)", "AC50": "inactive"}
{"molecule": "Cc1ccc(-n2c(C)cc(C(=O)CSc3n[nH]c(N)n3)c2C)cc1", "AC50": "inactive"}
{"molecule": "CC(=O)Nc1nnc(S(N)(=O)=O)s1", "activity, negative = inhibition": "-2.87% [at 25.6 µM]"}
{"molecule": "Cc1ccc(C(=O)N/C(=C/C=C/c2ccccc2)C(=O)NCc2ccco2)cc1", "AC50": "inactive"}
{"molecule": "C[n+]1cc(-c2ccccc2)n2c1CCCCC2", "AC50": "inactive"}
{"molecule": "C[C@@H]1CC[C@@H]2C(=O)N3[C@@H](CC[C@@H](C)[C@@H]3c3ccc(-c4ccco4)cc3)C(=O)N2[C@H]1c1ccc(-c2ccco2)cc1", "activity, negative = inhibition": "-4.34% [at 11.4 µM]"}
{"molecule": "CO[C@H]1C[C@@H](O[C@@H]2[C@H](C)[C@H](O[C@@H]3O[C@@H](C)C[C@@H](N(C)C)[C@@H]3O)[C@H](C)C[C@]3(CO3)C(=O)[C@H](C)[C@H](O)[C@H](C)[C@H](C)OC(=O)[C@@H]2C)O[C@@H](C)[C@H]1O", "activity, negative = inhibition": "1.17% [at 25.6 µM]"}
{"molecule": "Cc1ccc(Oc2ccccc2/C=C2\\SC(=O)N(C)C2=O)cc1", "AC50": "3160 nM (active)"}
{"molecule": "CC(=O)N1CC(=O)N(OCc2ccccc2)C1c1ccc(Cl)cc1Cl", "note": "(stereo not drawn)", "AC50": "inactive"}
{"molecule": "Cc1ccc(/C=N/NC(=O)CSc2nc3ccccc3n2C)s1", "AC50": "2510 nM (active)"}
{"molecule": "CCc1ccc(CSc2nccn2-c2ccccc2)cc1", "AC50": "1260 nM (active)"}
{"molecule": "CC1=NN(c2ccccc2)C(=O)C1", "AC50": "12600 nM (active)"}
{"molecule": "CC(C)(N)CO[C@H]1C[C@H]2CC[C@@]1(C)C2(C)C", "activity, negative = inhibition": "-8.25% [at 11.4 µM]"}
{"molecule": "Cc1cccc(CNc2nc(-c3cccc(NS(C)(=O)=O)c3)nc3ccccc23)c1", "AC50": "15800 nM (active)"}
{"molecule": "CCC/C=C(\\CCC)C(NC(=O)OCC(C)C)c1ccc(C(=O)OC)cc1", "note": "(stereo not drawn)", "AC50": "15800 nM (active)"}
{"molecule": "O=C(CC1CCCC1)Nc1ccc2c(c1)CCC2", "AC50": "15800 nM (active)"}
{"molecule": "CCC/C=C(\\CCC)C(NS(=O)(=O)c1cccs1)c1ccc(C(=O)OC)cc1", "note": "(stereo not drawn)", "AC50": "12600 nM (active)"}
{"molecule": "COc1cccc2[nH]c3c(N4CC(C)CC(C)C4)ncnc3c12", "note": "(stereo not drawn)", "AC50": "2000 nM (active)"}
{"molecule": "O=C(NNC(=S)NCc1ccco1)c1ccc(Cl)s1", "AC50": "22400 nM (active)"}
{"molecule": "O=C(NNS(=O)(=O)c1cc(Cl)cc(Cl)c1)c1sccc1-n1cccc1", "AC50": "2000 nM (active)"}
{"molecule": "O=C(O)CC[C@@H](C(=O)O)N1C(=O)c2ccccc2C1=O", "AC50": "inactive"}
{"molecule": "CN(C)c1ccc(-c2nc(N(C)Cc3ccco3)c3ccccc3n2)cc1", "AC50": "631 nM (active)"}
{"molecule": "O=C(CCn1nc(-c2ccc(Cl)cc2)ccc1=O)N1CCOCC1", "AC50": "inactive"}
{"molecule": "Nc1nc(SCc2ccc([N+](=O)[O-])cc2)c2ncn([C@@H]3O[C@@H](CO)[C@@H](O)[C@H]3O)c2n1", "AC50": "inactive"}
{"molecule": "c1cncc(-c2ccc3ncnc(NC4CCNCC4)c3c2)c1", "AC50": "12600 nM (active)"}
{"molecule": "O=C(c1ccccc1)c1ccc2nc(-c3ccc(NC(=O)c4ccccc4Br)cc3)[nH]c2c1", "AC50": "8910 nM (active)"}
{"molecule": "CON1C(=O)C(=O)N(OC)C(C)(C)C1C", "note": "(stereo not drawn)", "AC50": "inactive"}
{"molecule": "N#Cc1cccc(-c2ccc3ncnc(NC4CCNCC4)c3c2)c1", "AC50": "15800 nM (active)"}
{"molecule": "Cc1ccccc1OCCCn1c(=O)sc2ccccc21", "AC50": "3160 nM (active)"}
{"molecule": "N[C@H](C(=O)O)c1ccc(C(=O)O)c(O)c1", "AC50": "inactive"}
{"molecule": "O=C(CN(CC1CCCO1)C(=O)CNS(=O)(=O)c1ccc(Cl)cc1)NCCc1ccccc1", "note": "(stereo not drawn)", "AC50": "inactive"}
{"molecule": "CC[C@@H]1CC(=O)N(SC[C@H](N)C(=O)O)C1=O", "activity, negative = inhibition": "-14.7% [at 11.4 µM]"}
{"molecule": "CCOC(=O)CCCNC(=O)c1cncc(Br)c1", "AC50": "12600 nM (active)"}
{"molecule": "CN(Cc1ccco1)c1nc(-c2ccc3c(c2)OCO3)nc2ccccc12", "AC50": "501 nM (active)"}
{"molecule": "CNc1ncnc2c1ncn2[C@@H]1O[C@H](CO)[C@@H](O)[C@@H]1O", "AC50": "inactive"}
{"molecule": "CN(c1ccc(C(=O)NCC2CCCO2)cc1)S(=O)(=O)c1ccccc1", "note": "(stereo not drawn)", "AC50": "inactive"}
{"molecule": "Cc1ccc(C(=O)N/N=C/c2ccc(S(=O)(=O)O)o2)c(Cl)c1", "AC50": "inactive"}
{"molecule": "COC(=O)\\C(C(C)=O)=C(/C=C/C=C/C=C/N(C)C)N(C)C", "AC50": "inactive"}
{"molecule": "C[C@@H](CSC(=N)N)C(N)=O", "activity, negative = inhibition": "-6.57% [at 2.29 µM]"}
{"molecule": "CN(Cc1ccco1)c1nc(-c2ccoc2)nc2ccccc12", "AC50": "398 nM (active)"}
{"molecule": "C=CCc1cccc2cc(C(=O)N(CC)CC)c(=O)oc12", "AC50": "1410 nM (active)"}
{"molecule": "c1ccc2c(N3CCNCC3)nc(-c3ccc4c(c3)OCO4)nc2c1", "AC50": "12600 nM (active)"}
{"molecule": "COCCn1c(=O)c(-c2cccs2)nc2cnc(N(C)C)nc21", "AC50": "2000 nM (active)"}
{"molecule": "COc1ccc2c(c1)nc(SCC(=O)c1ccc(Br)s1)n2C", "AC50": "7940 nM (active)"}
{"molecule": "Cc1c(NC(=O)Cn2ccc([N+](=O)[O-])n2)c(=O)n(-c2ccccc2)n1C", "AC50": "inactive"}
{"molecule": "O=c1c2c(n3cnnc3n1-c1ccccc1)-c1ccccc1CC21CCCCC1", "AC50": "inactive"}
{"molecule": "Cc1ccc(N(C(=O)C(F)(F)F)C(C(=O)NC2CCCCC2)c2cccs2)cc1C", "note": "(stereo not drawn)", "AC50": "inactive"}
{"molecule": "CC(C(=O)NC1CCCC1)N(C(=O)c1snc(C(N)=O)c1N)c1ccc2c(c1)OCCO2", "note": "(stereo not drawn)", "AC50": "inactive"}
{"molecule": "CCC/C=C(\\CCC)C(NC(=O)c1cccs1)c1ccc(C(=O)OC)cc1", "note": "(stereo not drawn)", "AC50": "5010 nM (active)"}
{"molecule": "CCOc1ccc2c(c1)nc(SCC(=O)c1ccc(Br)s1)n2C", "AC50": "2240 nM (active)"}
{"molecule": "Cc1cc(C)cc(Oc2coc3cc(OC(=O)c4cccs4)ccc3c2=O)c1", "AC50": "2000 nM (active)"}
{"molecule": "Nn1c(SCC(=O)N2CCOCC2)nnc1-c1ccccc1Cl", "AC50": "inactive"}
{"molecule": "CC(C)N=C(Nc1ccc(Cl)cc1)c1cccnc1", "AC50": "inactive"}
{"molecule": "Cc1cc(C)cc(N(C(=O)c2ccccn2)C(C(=O)NC2CCCCC2)c2cccs2)c1", "note": "(stereo not drawn)", "AC50": "inactive"}
{"molecule": "CCN(CC)CCOC(=O)C(c1ccccc1)c1ccccc1", "AC50": "5010 nM (active)"}
{"molecule": "CC(=O)N1CCN(c2ccc(NC(=O)c3ccc(C)cc3)cc2)CC1", "AC50": "inactive"}
{"molecule": "COC(=O)c1c(C)oc2ccc(N(C(=O)c3ccncc3)S(=O)(=O)c3ccccc3)cc12", "AC50": "11200 nM (active)"}
{"molecule": "COc1ccc(C(=O)N2CCC3(CCN(Cc4cc(C(F)(F)F)cc(C(F)(F)F)c4)CC3)CC2)cc1", "AC50": "inactive"}
{"molecule": "CCOC(=O)c1cnn(-c2nc(-c3cccc(F)c3)cs2)c1C(F)(F)F", "AC50": "2240 nM (active)"}
{"molecule": "CNC(=O)/C(C#N)=c1\\s/c(=C/C(=O)OC)c(=O)n1-c1ccccc1", "AC50": "inactive"}
{"molecule": "Oc1c(Cl)cc(CN(Cc2cc(Cl)c(O)c(Cl)c2)C2CCCCC2)cc1Cl", "activity, negative = inhibition": "11.3% [at 2.29 µM]"}
{"molecule": "CC(=O)OC[C@@H]1O[C@H](CCON=C(C)C)C=C[C@@H]1OC(C)=O", "activity, negative = inhibition": "4.98% [at 11.4 µM]"}
{"molecule": "O=C(Nc1cccn2ncnc12)c1ccc(Cl)cc1Cl", "AC50": "inactive"}
{"molecule": "COc1c2occc2c(OC)c2c(=O)cc(C)oc12", "AC50": "20 nM (active)"}
{"molecule": "COc1cc(C2C(C(=O)c3ccc(C)o3)=C(O)C(=O)N2CCc2ccccc2)ccc1O", "note": "(stereo not drawn)", "AC50": "inactive"}
{"molecule": "CN(Cc1ccccc1)c1nc(-c2ccc([N+](=O)[O-])cc2)nc2ccccc12", "AC50": "1580 nM (active)"}
{"molecule": "CCOC(=O)Nc1ccc2c(c1)N(C(=O)CCN1CCOCC1)c1ccccc1S2", "AC50": "inactive"}
{"molecule": "CNc1csc(C)c(C)c1=O", "AC50": "10000 nM (active)"}
{"molecule": "CO[C@H]1C=CO[C@]2(C)Oc3c(C)c(O)c4c(O)c(c5c(c4c3C2=O)NC2(CCN(CC(C)C)CC2)N=5)=NC(=O)C(C)=CC=C[C@@H](C)[C@@H](O)[C@@H](C)[C@@H](O)[C@@H](C)[C@@H](OC(C)=O)[C@@H]1C", "AC50": "inactive"}
{"molecule": "CN(C)c1nc(NCc2ccccc2)nc(N/N=C/c2ccc(Cl)cc2Cl)n1", "AC50": "inactive"}
{"molecule": "CC(=O)N1CCC2(CC1)CCN(c1ccccn1)CC2", "AC50": "inactive"}
{"molecule": "CCCC[C@H](CC)CN1CN(C[C@@H](CC)CCCC)CC(C)(N)C1", "AC50": "inactive"}
{"molecule": "CCNc1ncc2nc(CCc3ccccc3)c(=O)n(C3CC3)c2n1", "AC50": "3160 nM (active)"}
{"molecule": "Cc1noc(C)c1C(=O)N1CCC2(CCN(Cc3ccncc3)CC2)CC1", "AC50": "inactive"}
{"molecule": "CN(Cc1ccco1)c1nc(-c2cccnc2)nc2ccccc12", "AC50": "316 nM (active)"}
{"molecule": "O=C(Cc1ccccc1)N/N=C\\c1ccc(Br)o1", "AC50": "4470 nM (active)"}
{"molecule": "COCCCNC(=O)C(=O)N/N=C/c1ccc(OCC(=O)Nc2cccc(Cl)c2C)c(OC)c1", "AC50": "inactive"}
{"molecule": "COC(=O)C1=C(C)N=C2SC(C)C(=O)N2C1/C=C/c1ccccc1", "note": "(stereo not drawn)", "AC50": "inactive"}
{"molecule": "Cc1ccc(C(=O)C(OC(=O)CN2C(=O)c3ccccc3C2=O)c2ccccc2)cc1", "note": "(stereo not drawn)", "AC50": "inactive"}
{"molecule": "Cc1ccc2[nH]c3c(N4CCc5ccccc5C4)ncnc3c2c1", "AC50": "1580 nM (active)"}
{"molecule": "COC(=O)N1CCC2(CC1)CCN(c1ccccn1)CC2", "AC50": "inactive"}
{"molecule": "COc1cc(/C=N/NC(=O)c2cccnc2)ccc1OC(=O)c1ccc2c(c1)OCO2", "AC50": "inactive"}
